# Experimental data: the supplement of paper PMC8975748
# Where a name gives a salt, the structure may show the parent alone. ± gives the standard deviation of the averaged measurements.
# Legend:
# [1] = test system: Saccharomyces cerevisiae BY4741 SeMeCo community; test: z-score of prototroph abundance vs DMSO median; higher = larger share of this subpopulation than in DMSO controls; details: 10 µM; 24 h; SM minimal medium; subpopulation (auxotrophy): Prototroph
# Summary of the method: (§1)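 Cells of a Saccharomyces cerevisiae BY4741 community, carrying four plasmids that each restored one auxotrophy and encoded a distinct fluorescent protein, were pre-grown overnight to OD600 1.0 and diluted to 0.3. A 70 µl volume was added to 384-well plates acoustically predosed with library drugs (10 µM final) and grown 24 h in minimal SM medium. After paraformaldehyde fixation, automated confocal microscopy was used, with single-auxotroph fluorescent strains for thresholds and autofluorescence correction. The abundance of each subpopulation was scored as a z-score against the vehicle-well median.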
# [2] = test system: Saccharomyces cerevisiae BY4741 SeMeCo community; test: z-score of subpopulation abundance vs DMSO median, subpopulation auxotrophic for M; higher = larger share of this subpopulation than in DMSO controls; details: 10 µM; 24 h; SM minimal medium; subpopulation (auxotrophy): M
# Summary of the method: as §1
# [3] = test system: Saccharomyces cerevisiae BY4741 SeMeCo community; test: z-score of subpopulation abundance vs DMSO median, subpopulation auxotrophic for L; higher = larger share of this subpopulation than in DMSO controls; details: 10 µM; 24 h; SM minimal medium; subpopulation (auxotrophy): L
# Summary of the method: as §1
# [4] = test system: Saccharomyces cerevisiae BY4741 SeMeCo community; test: z-score of subpopulation abundance vs DMSO median, subpopulation auxotrophic for U; higher = larger share of this subpopulation than in DMSO controls; details: 10 µM; 24 h; SM minimal medium; subpopulation (auxotrophy): U
# Summary of the method: as §1
# [5] = test system: Saccharomyces cerevisiae BY4741 SeMeCo community; test: z-score of subpopulation abundance vs DMSO median, subpopulation auxotrophic for H; higher = larger share of this subpopulation than in DMSO controls; details: 10 µM; 24 h; SM minimal medium; subpopulation (auxotrophy): H
# Summary of the method: as §1
# [6] = test system: Saccharomyces cerevisiae BY4741 SeMeCo community; test: z-score of subpopulation abundance vs DMSO median, subpopulation auxotrophic for LU; higher = larger share of this subpopulation than in DMSO controls; details: 10 µM; 24 h; SM minimal medium; subpopulation (auxotrophy): LU
# Summary of the method: as §1
# [7] = test system: Saccharomyces cerevisiae BY4741 SeMeCo community; test: z-score of subpopulation abundance vs DMSO median, subpopulation auxotrophic for LM; higher = larger share of this subpopulation than in DMSO controls; details: 10 µM; 24 h; SM minimal medium; subpopulation (auxotrophy): LM
# Summary of the method: as §1
# [8] = test system: Saccharomyces cerevisiae BY4741 SeMeCo community; test: z-score of subpopulation abundance vs DMSO median, subpopulation auxotrophic for HU; higher = larger share of this subpopulation than in DMSO controls; details: 10 µM; 24 h; SM minimal medium; subpopulation (auxotrophy): HU
# Summary of the method: as §1
# [9] = test system: Saccharomyces cerevisiae BY4741 SeMeCo community; test: z-score of subpopulation abundance vs DMSO median, subpopulation auxotrophic for UM; higher = larger share of this subpopulation than in DMSO controls; details: 10 µM; 24 h; SM minimal medium; subpopulation (auxotrophy): UM
# Summary of the method: as §1
# [10] = test system: Saccharomyces cerevisiae BY4741 SeMeCo community; test: z-score of subpopulation abundance vs DMSO median, subpopulation auxotrophic for HL; higher = larger share of this subpopulation than in DMSO controls; details: 10 µM; 24 h; SM minimal medium; subpopulation (auxotrophy): HL
# Summary of the method: as §1
# [11] = test system: Saccharomyces cerevisiae BY4741 SeMeCo community; test: z-score of subpopulation abundance vs DMSO median, subpopulation auxotrophic for HLU; higher = larger share of this subpopulation than in DMSO controls; details: 10 µM; 24 h; SM minimal medium; subpopulation (auxotrophy): HLU
# Summary of the method: as §1
# [12] = test system: Saccharomyces cerevisiae BY4741 SeMeCo community; test: z-score of subpopulation abundance vs DMSO median, subpopulation auxotrophic for HUM; higher = larger share of this subpopulation than in DMSO controls; details: 10 µM; 24 h; SM minimal medium; subpopulation (auxotrophy): HUM
# Summary of the method: as §1
# [13] = test system: Saccharomyces cerevisiae BY4741 SeMeCo community; test: z-score of subpopulation abundance vs DMSO median, subpopulation auxotrophic for HLUM; higher = larger share of this subpopulation than in DMSO controls; details: 10 µM; 24 h; SM minimal medium; subpopulation (auxotrophy): HLUM
# Summary of the method: as §1
# [14] = test system: Saccharomyces cerevisiae BY4741 SeMeCo community; test: mean cell size (pixel area) (pixels); higher = larger cells; details: 10 µM; 24 h; SM minimal medium
# Summary of the method: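 A Saccharomyces cerevisiae BY4741 community carrying four plasmids, each with a fluorescent marker and each complementing one auxotrophy, was exposed for 24 h to drug at a final 10 µM in SM medium in acoustically predosed 384-well plates. The overnight preculture (OD600 = 1.0) was diluted to OD600 = 0.3 before 70 µl was added per well. Cells were then fixed with paraformaldehyde, imaged by automated confocal microscopy and analysed in Harmony to derive mean cell pixel area per well, averaged over 3 replicates. Same SeMeCo high-content imaging drug screen: Selleck FDA-approved drugs at 10 µM, 24 h in SM medium, 384-well plates, 3 replicates.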
# [15] = test system: Saccharomyces cerevisiae BY4741 SeMeCo community; test: z-score of subpopulation abundance vs DMSO median, subpopulation auxotrophic for HM; higher = larger share of this subpopulation than in DMSO controls; details: 10 µM; 24 h; SM minimal medium; subpopulation (auxotrophy): HM
# Summary of the method: as §1
# [16] = test system: Saccharomyces cerevisiae BY4741 SeMeCo community; test: z-score of subpopulation abundance vs DMSO median, subpopulation auxotrophic for HLM; higher = larger share of this subpopulation than in DMSO controls; details: 10 µM; 24 h; SM minimal medium; subpopulation (auxotrophy): HLM
# Summary of the method: as §1
# [17] = test system: Saccharomyces cerevisiae BY4741 SeMeCo community; test: z-score of subpopulation abundance vs DMSO median, subpopulation auxotrophic for LUM; higher = larger share of this subpopulation than in DMSO controls; details: 10 µM; 24 h; SM minimal medium; subpopulation (auxotrophy): LUM
# Summary of the method: as §1
SMILES,z-score of prototroph abundance [1],z-score of subpopulation abundance [2],z-score of subpopulation abundance [3],z-score of subpopulation abundance [4],z-score of subpopulation abundance [5],z-score of subpopulation abundance [6],z-score of subpopulation abundance [7],z-score of subpopulation abundance [8],z-score of subpopulation abundance [9],z-score of subpopulation abundance [10],z-score of subpopulation abundance [11],z-score of subpopulation abundance [12],z-score of subpopulation abundance [13],mean cell size [14],z-score of subpopulation abundance [15],z-score of subpopulation abundance [16],z-score of subpopulation abundance [17]
O=C1[C@H]2CCCC[C@H]2C(=O)N1CCCCN1CCN(c2nsc3ccccc23)CC1 [Perospirone hydrochloride],0.14,-0.63,0.16,0.1,-0.14,0.24,-0.76,0.13,-0.02,-0.17,0.2,-0.23,-0.08,,,,
COc1cc2c(cc1OC)C(=O)C(CC1CCN(Cc3ccccc3)CC1)C2 (configuration not stated) [Donepezil HCl],0.26,0.12,,-0.01,,-0.36,-0.26,0.45,-0.48,-0.23,-0.1,0.3,-1.2,12 ± 0.22,-0.33,0.49,-0.52
CCCCN1CCCC[C@H]1C(=O)Nc1c(C)cccc1C [Levobupivacaine HCl],0.73,-1.02,0.42,-0.04,-0.68,-0.09,,0.14,-0.49,-0.46,-0.48,-0.73,,,-1.34,,-0.33
CC[N+](CC)(CC)CCOc1cccc(OCC[N+](CC)(CC)CC)c1OCC[N+](CC)(CC)CC [Gallamine Triethiodide],0.05,0.42,-0.79,0.76,-0.16,0.16,-0.42,,0.33,-1.15,0.07,0.25,,12.6 ± 0.14,-0.01,,
C[C@]12CCC3=C4CCC(=O)C=C4CC[C@H]3[C@@H]1CC[C@@]2(O)CC#N [Dienogest],0.42,-0.36,0.12,-0.87,,-0.52,-0.44,-0.02,-0.39,0.26,-0.53,,,12.4 ± 0.18,-0.11,,0
CO[C@@H]1[C@@H](O[C@@H]2O[C@H](C)[C@@H](O[C@H]3C[C@@](C)(O)[C@@H](O)[C@H](C)O3)[C@H](N(C)C)[C@H]2O)[C@@H](CC=O)C[C@@H](C)[C@@H](O[C@H]2CC[C@H](N(C)C)[C@@H](C)O2)/C=C/C=C/C[C@@H](C)OC(=O)C[C@H]1OC(C)=O [Acetylspiramycin (ASPM)],-0.27,-0.27,1.91,-1.32,1,0.65,,,-0.94,1.77,1.65,0.11,1.07,12.3 ± 0.32,0.27,,1.09
CCCc1nn(C)c2c(=O)[nH]c(-c3cc(S(=O)(=O)N4CCN(C)CC4)ccc3OCC)nc12 [Sildenafil Mesylate],-0.95,-0.91,,1.64,-0.01,0.91,-0.29,1.74,0.21,-0.5,0.05,1.55,0.08,12.2 ± 0.17,-0.05,-0.78,0.38
Nc1nc2ccc(OC(F)(F)F)cc2s1 [Riluzole],0.62,-0.49,0.43,-0.8,-0.43,0.41,0.35,-1.39,-0.42,-0.55,-0.57,-0.82,0.8,,-0.84,,
CC(=O)[O-].[K+] [Potassium acetate],0.52,-0.39,-0.45,-0.46,,-0.01,-0.98,0.19,-0.51,0.08,-0.71,,-0.44,12.5 ± 0.15,-0.29,,-0.06
CC/C(=C(\c1ccccc1)c1ccc(OCCN(C)C)cc1)c1ccccc1 [Tamoxifen Citrate],-0.56,-1.11,,0.72,,0.35,-0.23,0.74,1.43,0.64,0.36,1.07,-0.65,11.7 ± 0.14,0.16,-0.48,0.58
CCc1c(C)[nH]c2c1C(=O)C(CN1CCOCC1)CC2 (configuration not stated) [Molindone hydrochloride],0.46,-0.61,0.73,-0.6,-0.43,-0.32,-0.16,-0.73,-0.67,0.22,0.45,-0.76,0.04,,,,-0.28
C#C[C@]1(OC(C)=O)CC[C@H]2[C@@H]3CCC4=C[C@@H](OC(C)=O)CC[C@@H]4[C@H]3CC[C@@]21C [Ethynodiol diacetate],0.6,-0.73,-0.15,-1.03,-0.43,-0.48,0.57,-0.23,-0.32,0.67,0.1,-0.26,0.38,,-0.18,,-0.12
CCCNC(C)C(=O)Nc1ccccc1C (configuration not stated) [Prilocaine],,-0.72,1,-0.13,,0.36,,,-0.84,-0.2,0.3,,0.52,,0.09,,0.36
C=C1CCC2C(C)(CO)C(O)CCC2(C)C1CC=C1C=COC1=O (configuration not stated) [Dehydroandrographolide],-0.69,0.35,1.46,-0.43,,1.6,1.74,0.11,0.16,1.67,0.64,0.26,0.91,,0.87,,1.23
CC(=O)OCC1=C(C(=O)O)N2C(=O)[C@@H](NC(=O)CSc3ccncc3)[C@H]2SC1 [Cephapirin Benzathine],-0.46,-0.98,,1.05,,0.44,0.09,1.01,-0.24,,0.25,0.27,-0.55,12.7 ± 0.17,0.66,0.47,-0.22
